From paper PMC11062922 (Nature Chemical Biology, 2023)
Where two headings read alike, the source gives them in different places.

Key:
Set-up in all cases: species or system human, MV4-11 + K-562 + COLO205 + SK-N-BE2 + OVCAR-8
DJA1 = test system: T1, DJA1; conditions: read-out: apparent Kd, compound concentrations: 100 nM and 1000 nM (sheet 'Samples'), n = 1
T1 construct: gene DNAJA1

MAP2K1 = conditions: read-out: apparent Kd, n = 1
MAP2K2 = conditions: read-out: apparent Kd, n = 1
NQO1 = conditions: read-out: apparent Kd, n = 1
NLK = conditions: read-out: apparent Kd, n = 1
TGFBR2 = conditions: read-out: apparent Kd; compound concentrations:100 nM and 1000 nM (sheet 'Samples'); n = 1
MAPKAPK2 = conditions: read-out: apparent Kd; compound concentrations:100 nM and 1000 nM (sheet 'Samples'); n = 1
CSNK1D = conditions: read-out: apparent Kd, n = 1
NQO2 = conditions: read-out: apparent Kd, n = 1
PIK3CD = conditions: read-out: apparent Kd, n = 1
ERCC2 = conditions: read-out: apparent Kd; compound concentrations: 100 nM and 1000 nM (sheet 'Samples'), CATDS: 0.17876672107785799; n = 1
PDXK = conditions: read-out: apparent Kd, n = 1
PDGFRB = conditions: read-out: apparent Kd, compound concentrations: 100 nM and 1000 nM (sheet 'Samples'), n = 1
MAP4K5 = conditions: read-out: apparent Kd; compound concentrations:100 nM and 1000 nM (sheet 'Samples'); n = 1
[1] = compound concentrations:100 nM and 1000 nM (sheet 'Samples')

## Clc1ccc(-c2nn3ncccc3c2-c2ccnc(Nc3ccccc3)n2)cc1 [GW829055X]
DJA1; CATDS: 4.1892877755586803E-2
  potency estimated from few doses: 1.06 µM
MAP2K1; compound concentrations: 100 nM and 1000 nM (sheet 'Samples'), CATDS: 0.148171076580532
  potency estimated from few doses: 0.138 µM
MAP2K2; compound concentrations: 100 nM and 1000 nM (sheet 'Samples'), CATDS: 3.8918058303858701E-2
  potency estimated from few doses: 1.25 µM
NQO1; compound concentrations: 100 nM and 1000 nM (sheet 'Samples'), CATDS: 4.2030828964441901E-2
  potency estimated from few doses: 1.05 µM

## COc1ccc(C2=C(Nc3cccc(O)c3)C(=O)NC2=O)cc1 [SB-390766]
NLK; [1]
  potency estimated from few doses: 2.21 µM
TGFBR2
  potency estimated from few doses: 2.03 µM

## Nc1c(C(=O)c2ccccc2)cnn1-c1ccc(F)cc1 [RO1151246-000]
MAP2K1; [1]
  potency estimated from few doses: 1.47 µM
MAP2K2; [1]
  potency estimated from few doses: 1.54 µM
MAPKAPK2
  potency estimated from few doses: 0.665 µM

## Fc1ccc(-c2ncn(C3CCNCC3)c2-c2ccnc(Oc3ccc4c(c3)OCO4)n2)cc1 [SB-250715]
CSNK1D; [1]
  potency estimated from few doses: 0.271 µM
MAP2K1; [1]
  potency estimated from few doses: 1.05 µM
MAP2K2; [1]
  potency estimated from few doses: 1.56 µM
MAPKAPK2
  potency estimated from few doses: 0.00425 µM
NQO1; [1]
  potency estimated from few doses: 1.7 µM

## CS(=O)(=O)c1ccc(-c2nc3n(c2-c2ccncc2)CCC3)cc1 [SKF-105942]
DJA1; CATDS: 0.12627731400414099
  potency estimated from few doses: 1.7 µM
NQO1; compound concentrations: 100 nM and 1000 nM (sheet 'Samples'), CATDS: 0.13363559113377599
  potency estimated from few doses: 1.48 µM
NQO2; compound concentrations: 100 nM and 1000 nM (sheet 'Samples'), CATDS: 0.142598499620046
  potency estimated from few doses: 1.27 µM
PIK3CD; compound concentrations: 100 nM and 1000 nM (sheet 'Samples'), CATDS: 0.51073942178012399
  potency estimated from few doses: 0.141 µM

## Fc1cccc(COc2ccc(Nc3ncncc3C#Cc3ccccc3)cc2Cl)c1 [GW651576X]
DJA1; CATDS: 6.6379654075199995E-2
  potency estimated from few doses: 1.04 µM
MAP2K1; compound concentrations: 100 nM and 1000 nM (sheet 'Samples'), CATDS: 4.57330679966748E-2
  potency estimated from few doses: 2.2 µM
MAP2K2; compound concentrations: 100 nM and 1000 nM (sheet 'Samples'), CATDS: 5.7439305981691703E-2
  potency estimated from few doses: 1.35 µM
NQO1; compound concentrations: 100 nM and 1000 nM (sheet 'Samples'), CATDS: 4.6647451225595299E-2
  potency estimated from few doses: 2.09 µM

## CCCN1CCC(Oc2cc(Nc3nc(Nc4cccc(F)c4C(N)=O)c4cc[nH]c4n3)c(OC)cc2Cl)CC1 [GSK1713088A]
ERCC2
  potency estimated from few doses: 2.04 µM

## COc1cccc(C2=C(c3cn(C)c4c(C)cccc34)C(=O)NC2=O)c1 [RO3301012-000]
NQO1; compound concentrations: 100 nM and 1000 nM (sheet 'Samples'), CATDS: 0.106114123885474
  potency estimated from few doses: 1.55 µM
PDXK; compound concentrations: 100 nM and 1000 nM (sheet 'Samples'), CATDS: 9.7216683357623401E-2
  potency estimated from few doses: 2 µM

## Cc1ccc(NC(=O)c2ccc(Cl)cc2)cc1-c1ccc(C(=O)Nc2ccncc2)cc1 [GSK1398467A]
CSNK1D; compound concentrations: 100 nM and 1000 nM (sheet 'Samples'), CATDS: 0.16187565637937301
  potency estimated from few doses: 2.02 µM

## Cc1ccc(-n2nc(C(C)(C)C)cc2NC(=O)Nc2ccc(OCCN3CCOCC3)cc2)cc1 [BIRB0876BS]
PIK3CD; [1]
  potency estimated from few doses: 0.00961 µM

## Cl.Fc1cccc(COc2ccc(Nc3ncnc4cc(-c5ccc[nH]5)sc34)cc2Cl)c1 [GW693881A]
NQO2; compound concentrations: 100 nM and 1000 nM (sheet 'Samples'), CATDS: 0.24245202120631801
  potency estimated from few doses: 0.56 µM

## COc1ccc(COc2ccc(Cc3cnc(N)nc3N)cc2OC)cc1 [GW632580X]
MAP2K2; [1]
  potency estimated from few doses: 1.63 µM

## O=C1NC(=O)C(c2cccc(Cl)c2)=C1Nc1ccc(O)c(Cl)c1 [SB-409514]
PDGFRB; CATDS: 0.33776588797305401
  potency estimated from few doses: 1.28 µM

## COc1ccc(-c2nn3ncccc3c2-c2ccnc(Nc3ccc4c(c3)OCCO4)n2)cc1 [GW827106X]
CSNK1D; compound concentrations: 100 nM and 1000 nM (sheet 'Samples'), CATDS: 4.1816048723515499E-2
  potency estimated from few doses: 2.43 µM
NLK; compound concentrations: 100 nM and 1000 nM (sheet 'Samples'), CATDS: 4.4703419918465902E-2
  potency estimated from few doses: 1.99 µM

## Cc1ccc(CC(=O)N2CCc3cc(-c4cn(C)c5ncnc(N)c45)ccc32)cc1 [GSK2634758A]
DJA1; CATDS: 0.16738098836047199
  potency estimated from few doses: 1.4 µM
NQO2; compound concentrations: 100 nM and 1000 nM (sheet 'Samples'), CATDS: 0.188092935593722
  potency estimated from few doses: 1.12 µM
PDXK; compound concentrations: 100 nM and 1000 nM (sheet 'Samples'), CATDS: 0.16794834883854801
  potency estimated from few doses: 1.39 µM

## COc1cc(N2CCN(C(C)C)CC2)ccc1Nc1nc(Nc2cccc(F)c2C(=O)O)c2cc[nH]c2n1 [GSK1819799A]
DJA1; CATDS: 4.1353934999492699E-2
  potency estimated from few doses: 2.22 µM
MAP2K1; compound concentrations: 100 nM and 1000 nM (sheet 'Samples'), CATDS: 4.3561445001152499E-2
  potency estimated from few doses: 1.87 µM

## COc1cc2ncn(-c3cc(O[C@H](C)c4ccccc4Cl)c(C(N)=O)s3)c2cc1OC [GSK237701A]
MAP4K5
  potency estimated from few doses: 1.16 µM

## Cc1ccc(NC(=O)Nc2ccccc2)cc1-c1ccc(C(=O)Nc2ccncc2)cc1 [GSK1398471A]
PDGFRB; CATDS: 0.100538994858546
  potency estimated from few doses: 1.94 µM

## Cn1cc(C2=C(c3ccccc3[N+](=O)[O-])C(=O)NC2=O)c2ccccc21 [RO0317753-000]
NQO2; compound concentrations: 100 nM and 1000 nM (sheet 'Samples'), CATDS: 7.9210826703434503E-2
  potency estimated from few doses: 1.28 µM
PDXK; compound concentrations: 100 nM and 1000 nM (sheet 'Samples'), CATDS: 8.6520417055061499E-2
  potency estimated from few doses: 0.907 µM

## COc1ccc(Nc2nccc(N3CCC(NC(=O)Nc4cccc(OC)c4)C3)n2)cc1 (stereo not shown) [GSK1379742A]
MAP2K1; compound concentrations: 100 nM and 1000 nM (sheet 'Samples'), CATDS: 0.105548477944527
  potency estimated from few doses: 2.4 µM
MAP2K2; compound concentrations: 100 nM and 1000 nM (sheet 'Samples'), CATDS: 0.114470387989454
  potency estimated from few doses: 1.98 µM
NQO1; compound concentrations: 100 nM and 1000 nM (sheet 'Samples'), CATDS: 0.15295412535869199
  potency estimated from few doses: 1.12 µM

## Cl.Oc1ccc2ncnc(Nc3ccc(OCc4ccccc4)cc3)c2c1 [GI262866A]
PDXK; [1]
  potency estimated from few doses: 0.506 µM

## Cn1cc(C2=C(c3cn(CCCCCO)c4ccccc34)C(=O)NC2=O)c2ccccc21 [RO0318053-000]
NQO2; compound concentrations: 100 nM and 1000 nM (sheet 'Samples'), CATDS: 9.2585577918862794E-2
  potency estimated from few doses: 0.959 µM
PDXK; compound concentrations: 100 nM and 1000 nM (sheet 'Samples'), CATDS: 0.25573485461169798
  potency estimated from few doses: 0.0604 µM

## CN(C(=O)c1ccc(-c2cc(-c3c[nH]nc3-c3ccccn3)ccn2)cc1)C1CCOCC1 [GW810083X]
CSNK1D; [1]
  potency estimated from few doses: 1.94 µM
NQO2; [1]
  potency estimated from few doses: 1.2 µM
